Our source for the growth values is PubChem BioAssay (NCI).

Experiment in all cases: NCI-60 one-dose screen, 48 h (100 = growth as untreated, 0 = no growth, -100 = all killed)
Holding throughout (conditions): 10 µM unless noted

The subject of test [1] is HCT-15 colon.
Test [2] relates to HT29 colon.
Test [3] relates to SNB-19 CNS.
For test [4], the system named is U251 CNS.
Test [5] concerns PC-3 prostate.
Test [6] has as its system SK-MEL-5 melanoma.
Test [7] relates to UACC-62 melanoma.
Test [8] concerns SK-MEL-28 melanoma.
Test [9] relates to SK-MEL-2 melanoma.
Test [10] deals with EKVX NSCLC.
Test [11] relates to SN12C renal.
The test system of test [12] is UO-31 renal.
Test [13] concerns TK-10 renal.
Test [14] concerns ACHN renal.
Test [15] concerns CAKI-1 renal.
Test [16] concerns A498 renal.
The test system of test [17] is MOLT-4 leukemia.
The subject of test [18] is LOX IMVI melanoma.
For test [19], the system named is CCRF-CEM leukemia.

The panel holds about 83,000 compounds, 20% with a hit somewhere; the sample as a whole holds those more often.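 For each line, cells grew in 96-well plates with the test compound present at a single concentration for 48 hours.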 Unmarked numbers belong to inactive results. Active and inactive are the calls of the source. How the source made its calls: active means growth percent below 10; inactive means the rest.

For the compound `Clc1cc(Cl)c2nc(-c3ccc(-c4ccc(/C=N/NC5=NCCN5)cc4)s3)cn2c1`, the growth in test [1] is 38%; in test [2] it was 35%; in [3], 100%; in test [4] it was 87.2%; in [5] it was 76.5%; in test [6], 88%. Besides, the growth was 98.8% in [7]; 99.7% in test [8]; 106% in [9]; 80.8% in [10]; 92.5% in test [11]; 72% in test [12]. For the same compound, the growth was 110% in test [13]; 105% in test [14]; 91.9% in [15]; 38% in [16]; 73% in test [17].

In the case of `CCCCN(CCCC)C(=N)c1ccnc2ccccc12`, the growth in test [1] is 101%; in test [2], 89.1%; in test [3], 115%; in test [4], 107%; in test [5], 105%; in test [6] it was 119%. Moreover, the growth is 111% in test [7]; 101% in test [18]; 104% in test [10]; 113% in test [11]; 89.7% in test [12]; 105% in test [13]. The growth was 109% in test [14]; 108% in test [15]; 90.6% in test [16]; 8.24% (active) in [19]; 42.6% in [17].

With `Cc1ccc(-c2cc3nc(C(Cl)Cl)nc(-c4cccnc4)n3n2)cc1`, the growth in [1] is -23.4% (active); in test [2], -27% (active); in test [3] it was 23.4%; in [4] it was -15.3% (active); in [5] it was -4% (active); in [6], 44.8%. The growth in [7] was 33.3%; in test [8] it was 53.2%; in [9], 77.8%; in test [10], -2.59% (active); in test [11], 55.1%; in test [12], 35.9%. In addition, the growth in [13] is 6.78% (active); in test [14], 1.65% (active); in test [15], 2.71% (active); in [16] it was 37.3%; in [17], 27.8%.

In the case of `Cc1ccc(-c2nc(C(Cl)Cl)n3nc(-c4ccccc4)cc3n2)cc1`, the growth in [1] is -26.8% (active); in [2] it was -43.6% (active); in test [3], 27.4%; in test [4], -42.1% (active); in test [5], -13% (active); in [6] it was 78.5%. The growth in [7] was -8.44% (active); in test [8] it was 85.9%; in test [9], 55.9%; in [10], 35.3%; in [11] it was 70.4%; in test [12], 46.9%. Also, the growth in test [13] is -68.6% (active); in test [14] it was 3.72% (active); in test [15] it was 4.32% (active); in test [16], 77.8%; in test [17], 103%.

Take `Cn1ccc(Nc2nccc(Oc3ccc(C(=O)Nc4cccc(F)c4)c(Cl)c3)n2)c1`: the growth in [1] was 91.9%; in [2] it was 100%; in test [3] it was 77.6%; in test [4], 96.2%; in [5], 63.6%; in [6], 39.5%. In addition, the growth was 66.8% in test [7]; 96.6% in test [8]; 58% in test [9]; 47.1% in test [10]; 73.4% in test [11]; 62.6% in [12]. In addition, the growth was 54.4% in test [13]; 44.7% in test [14]; 69.6% in test [15]; 46.9% in test [16]; 58.4% in test [19]; 83.3% in [17].

As to `O=C1NC(=C(Cl)Cl)/C(=N/S(=O)(=O)N2CCC(C3(C(F)(F)F)N=N3)CC2)N1`, the growth in test [1] was -60.6% (active); in [2] it was -10.2% (active); in test [3] it was 86.7%; in test [4], 45.2%; in test [5], 89.6%; in test [6], 92%. Moreover, the growth is 91.7% in test [7]; 99.1% in test [8]; 101% in [9]; 89.6% in test [10]; 87.7% in test [11]; 85.7% in test [12]. In addition, the growth in test [13] is 97%; in test [14], 103%; in test [15], 74.5%; in test [17], 54.9%.

With `COc1cccc(/C=C2\Oc3cc(OCCCN4CCCC4)ccc3C2=O)c1OC`, the growth is 76.2% in [1]; 48.6% in test [2]; 102% in test [3]; 93.2% in test [4]; 91.9% in test [5]; 98.9% in [7]. The growth in test [18] was 89.2%; in test [8], 105%; in [9] it was 105%; in test [10], 93%; in [11] it was 95.2%; in [12], 79.3%. In addition, the growth in [13] is 104%; in test [14] it was 102%; in test [15], 93.1%; in [19] it was 85.1%; in test [17], 91.5%.

As for `COc1c2occc2c(OC)c2c(=O)c(-c3cc(-c4ccc(F)cc4)c(C#N)c(N)n3)c(C)oc12`, the growth was 31.4% in test [1]; 14.2% in test [2]; 51.2% in test [3]; 30.6% in [4]; 22.8% in test [5]; 37.1% in [6]. Further, the growth was 6.13% (active) in test [18]; 59.9% in test [9]; 32% in [10]; 39.5% in [11]; 25.3% in [12]; 53.7% in test [13]. For the same compound, the growth in [14] is 41.8%; in test [15], 50.5%; in [19] it was 16%; in test [17], 5.86% (active).

As to `C=C1C(=O)O[C@H]2[C@H]1CC/C(Cn1cc(-c3cccc(Cl)c3)nn1)=C\CC[C@@]1(C)O[C@@H]21`, the growth is -72.3% (active) in test [1]; -56.3% (active) in test [2]; 37.9% in test [3]; -71.1% (active) in test [4]; -59.1% (active) in test [5]; -52.6% (active) in test [6]. The growth in test [18] is -91.1% (active); in test [9], -40.8% (active); in test [10], -18.4% (active); in [11] it was -37.1% (active); in test [12], -95.4% (active); in [13], -97.1% (active). The growth was -89% (active) in test [14]; -82.2% (active) in test [15]; -26.2% (active) in test [16]; -40.8% (active) in test [19]; -18.6% (active) in [17].
